aSyn rescue: alpha-synuclein toxicity inhibition in yeast. Potency, µM (highest dose often 46.1 µM), for inactives: at the highest dose growth rescue (activation), hits mostly activators. 0.14% of 370,000 active. AID 652106. Yeast expressing alpha-synuclein, growth rescue, BacTiter-Glo, 24 h; note: % of control where 0% means no effect; nearly all actives have a fitted effect of over 65% in size
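Rescue of yeast growth: cells expressing toxic alpha-synuclein, induced in galactose at OD600 0.02, incubated with compound 24 h at 30 C. ATP luminescence quantified growth; inhibitors of toxicity appear as activators.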
Abeta yeast res: compounds reversing amyloid beta toxicity in yeast. Potency, µM (series often up to 46.1 µM), most hits filed as activators. 0.063% of 410,000 active. yeast expressing A-beta42, growth rescue, OD600, 48 h; response scale: 0% DMSO, 100% iron-clioquinol control; note: nearly all actives have a fitted effect of over 55% in size
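Yeast A-beta toxicity model in growth medium with pinned compounds, 48 h at 30 C; growth read as absorbance at 600 nm. Normalized to FeCl3/clioquinol equimolar mix (positive) and DMSO (negative).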
Mito fusion act: inhibitors of mitochondrial division or activators of mitochondrial fusion. S. cerevisiae fusion-defective mutant growth rescue, CellTiterGlo 48 h. Potency, µM (highest dose often 46.1 µM), for inactives: top-dose growth rescue (activation), most hits filed as activators. 0.23% of 320,000 active; note: % of control where 0% means no effect; nearly all actives have a fitted effect of over 45% in size
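Growth-rescue viability read-out: after 48 h at the non-permissive 37C in glycerol/ethanol YPEG, yeast mitochondrial fusion mutants are measured by CellTiterGlo luminescence; compounds (23 nl pinned per well) restoring growth score as division inhibitors or fusion activators.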
AT treatment: potential ataxia-telangiectasia treatment | F2112 A-T fibroblasts, KAP-1 phosphorylation AlphaLISA; neocarzinostatin DNA damage 30 min before lysis | Potency, µM (highest dose often 57.5 µM), inactives show at the highest dose activation, actives largely listed as activators | 0.19% of 320,000 active; note: % of control where 0% means no effect; nearly all actives have a fitted effect of over 45% in size
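ATM-like activity read as KAP-1 phosphorylation via AlphaLISA donor/acceptor antibody pairs after lysis and 6 hr at 25C. Cells were ATM-null patient fibroblasts (F2112, hTERT), dosed 60 min, then exposed to the DSB inducer NCS for 30 min.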
TDP43 rescue: rescues yeast growth from TDP-43 toxicity | AID 652104 | TDP-43 expressing yeast growth rescue, BacTiter-Glo, 24 h | Potency, µM (titrated, usually from 46.1 µM), inactives show at the top dose growth rescue (activation), actives largely listed as activators | 1.8% of 410,000 active; note: % of control where 0% means no effect; nearly all actives have a fitted effect of over 50% in size
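Galactose-induced TDP-43 yeast, OD600=0.02, compound pinned; 24 hr, 30 deg C; BacTiter-Glo luminescence for growth. Inhibitors of TDP-43 toxicity read as activators.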
Glioma ERSR ind: ER stress response induction in glioma. U87-MG GRP78 promoter luciferase reporter, 16 h. Potency, µM, inactives show top-dose activation, hits mostly activators. 0.02% of 420,000 active. AID 602332; note: series mostly up to about 76 µM; % of control where 0% means no effect; nearly all actives have a fitted effect of over 35% in size
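Stably transfected U87-MG glioma cells carrying a GRP78-based luciferase sensor; 16 h compound incubation. Luminescence end-point read 10 min after Bright-Glo addition at room temperature.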
An asterisk follows results filed as active; i = inactive; ? = inconclusive; . = no result shown; ! = not confirmed by another sample. Compounds with a hit are over-represented: about 2.1% of the library has one in this group of screens. Calls come from the whole dose curve; as a rule, active = well fitted curve in the direction sought with a large enough effect; inconclusive = small, poorly fitted or top-dose-only effect, or another doubt; inactive = no such curve, though single readings can be large; an effect the other way counts as inactive or inconclusive. Potency is the fitted concentration of half-maximal effect.

SMILES	aSyn rescue	Abeta yeast res	Mito fusion act	AT treatment	TDP43 rescue	Glioma ERSR ind
CC(=O)N1c2ccc(S(=O)(=O)NCCC(=O)N3CCCC(C)C3)cc2CC1C (stereo unspecified)	5%	i	11µM*	-9%	?	-1%
COc1cc(-c2cccc(OC)c2OC)cc2c1OCCN(Cc1cn[nH]c1-c1ccc(Cl)cc1)C2	.	.	.	.	.	-2%
CC1=C(Nc2ccc(C(=O)O)cc2)C(=O)c2ccccc2C1=O	-9%	i	-22%	1%	6%	4%
COCCNc1ncnc2c1c(-c1ccccc1)cn2-c1cccc(Cl)c1	.	i	6%	.	35µM*	-2%
COc1ccc(Br)cc1Cn1nnc(C(=O)Nc2ccc3c(c2)OCCO3)c1N	1%	i	10µM*	11%	0%	-2%
CCN1CCN(CCCNC(=O)c2cc3c(s2)-c2c(C)cccc2OC3)CC1	.	i	.	.	-43%	-8%
O=C(/C=C/c1ccnc2ccccc12)c1cccs1	2%	i	-21%	?	3.5µM*	-16%
O=C(CN1CCCc2ccccc21)NCCc1ccc(Cl)cc1	5%	i	-3%	7%	14µM*	-6%
Cc1onc(-c2ccccc2)c1C(=O)N1CCCN2C(=O)c3ccccc3C21 (stereo unspecified)	-4%	i	3%	-6%	7%	-2%
Cc1cc2ncn(-c3nnnn3-c3ccccc3)c2cc1C	1%	i	6%	-7%	18µM*	-3%
COc1c(C)cccc1C(=O)Nc1cccc2ccc(C)nc12	.	i	.	.	22µM*	-3%
CCC1CCCCN1S(=O)(=O)c1ccc(NC(=O)c2snnc2C)cc1 (stereo unspecified)	-1%	i	11%	3%	?	-3%
CCc1c(C2(O)CCCCC2)[nH]c2c(C(=O)OC)cc(Cl)cc12	-49%	i	-27%	-4%	-85%	-5%
O=[N+]([O-])c1cccnc1Sc1ccc(Br)cc1	-3%	i	.	.	13µM*	-4%
COc1ccc(/C=C(/C(=O)c2cccs2)N2C=CC=CC2=C(C#N)C#N)cc1	18µM*	i	6%	2%	?	-7%
Cc1ccccc1N1CCN(S(=O)(=O)CC23CCC(CC2NC(=O)C(N)CCS(C)(=O)=O)C3(C)C)CC1 (stereo unspecified)	.	.	.	.	.	-5%
CCOC(=O)N1C(=O)[C@@](c2ccc(Cl)cc2)(C(C)C)N1C(=O)OCC	-27%	i	-1%	20µM*	20µM*	-9%
CCCCCCCCCCCCCCCC[n+]1ccc(CC(O)c2c(C)[nH]c3ccccc23)c2ccccc21 (stereo unspecified)	.	.	.	.	.	-12%
Cc1nc2ccc(S(=O)(=O)Nc3cccc(-c4nc5cccnc5s4)c3)cc2s1	?	i	16µM*	-6%	?	-1%
Cc1ccc(O)c(C(=O)CC(=O)c2ccc(Cl)cc2)c1	?	i	?	9%	22%	6%
Cc1cc(SCC(=O)Nc2nsc(-c3ccc(C(C)(C)C)cc3)n2)nc2ccccc12	.	i	.	.	18%	-1%
COc1ccc(C2=CC(=O)C[C@H](c3ccc4c(c3)OCO4)C2)cn1	2%	i	11%	13%	14%	-3%
O=C(COc1ccc2c(c1)CCC2)NCc1ccccc1	9%	i	4%	10%	11µM*	3%
CCC(=NCc1ccc(Cl)c(Cl)c1)c1nc(-c2ccco2)oc1O	9%	i	?	6%	14µM*	-3%
COc1cc(/C=C(\C#N)C(=O)c2ccc(O)c(O)c2)cc(I)c1O	-27%	i	23µM*!	-13%	4%	?
SMILES	aSyn rescue	Abeta yeast res	Mito fusion act	AT treatment	TDP43 rescue	Glioma ERSR ind
CCn1nc(C)cc1C(=O)NCCN1Cc2ccccc2OC(c2ccccc2F)C1 (stereo unspecified)	.	.	.	.	.	-6%
Cc1oc(-c2cccc(Cl)c2)nc1Cn1c(SCc2ccccc2F)nc2ccncc21	.	i	.	.	7%	2%
Cc1coc2cc3oc(=O)c(CC(=O)N4CCCCC4)c(C)c3cc12	.	i	.	.	10%	-3%
COc1ccccc1CCc1nc2ccccc2n1C1CCN(C(=O)c2cc(C)nn2C)CC1	.	.	.	.	.	-5%
COc1ccc2c(c1)OC(C)CN(CCC(=O)NCC1OCCc3ccccc31)C2 (stereo unspecified)	.	.	.	.	.	-3%
CCOC(=O)c1cccc(NC(=O)c2cc3c(Cl)nc4ccc(C)cc4c3s2)c1	.	i	.	.	18%	-3%
CC(=O)Nc1ccc(NCN2C(=O)[C@@H]3[C@H]4CC[C@H](C4)[C@@H]3C2=O)cc1	1%	i	-8%	-2%	6.3µM*	-2%
COc1ccc2[nH]cc(CCNC(=O)c3cnn(-c4ccccc4Cl)c3C3CCN(C(=O)OC(C)(C)C)CC3)c2c1	.	i	.	.	?	-4%
CCOC(=O)C1=CN(Cc2cccc(F)c2)S(=O)(=O)NC1c1ccc(Br)cc1F (stereo unspecified)	0%	i	.	24%	16µM*	1%
Nc1ncnc2c(C3OC(CO)C(O)C3O)c[nH]c12 (stereo unspecified)	11µM*	i	.	.	3.2µM*	-7%
COc1cc2c(cc1OC)C(c1ccc(Cl)cc1)N(c1ccc(C)c(F)c1)C(=O)C2 (stereo unspecified)	.	i	.	.	35µM*	-5%
CCC1CN(CC(=O)NCc2n[nH]c3c2CCCCC3)Cc2cc(OC)ccc2O1 (stereo unspecified)	.	.	.	.	.	-3%
O=C(c1ccncc1)N1CCN(c2cc(-c3ccccc3)nc3cc(-c4cccc(Cl)c4)nn23)CC1	?	i	.	.	?	2%
CCCCN(CCCC)C(=O)c1cc2c(=O)n3cccc(C)c3nc2s1	.	i	.	.	22µM*	-2%
COC(=O)c1ccc(N2C(=O)CC(N(C)CCc3ccc(OC)c(OC)c3)C2=O)cc1 (stereo unspecified)	-56%	i	-34%	4%	?	1%
O=C(COC(=O)c1ccccc1C(=O)c1ccccc1)Nc1ccc(SC(F)F)cc1	0%	i	16µM*	14%	14%	-4%
COCCCNc1oc(/C=C/c2ccccc2)nc1C#N	13%	i	15%	16µM*	13%	-6%
COc1cccc(-c2ccc(O)c(CNCc3cccc4ccccc34)c2)n1	.	.	.	.	.	-4%
CC(=O)N1CCCc2cc(S(=O)(=O)N3CCN(c4ccc(F)cc4)CC3)ccc21	.	i	.	.	12%	-4%
COc1cccc(NC=C2C(=O)OC3(CCCCC3)OC2=O)c1	4%	i	-15%	-2%	25µM*	0%
CCOC(=O)NCc1ccc(Cl)c(Cl)c1	8%	i	-2%	4%	18µM*	1%

Screens deposited in PubChem BioAssay by National Center for Advancing Translational Sciences (NCATS).
